The OligoGym collection

These sequences were tested against RABGEF1 (assay: pooled miR-30 sensor sort-seq; sequence = guide strand). Details: shRNA.
Note: reference of the scale not given here.

Row | Sequence | sensor-assay potency score (higher = more potent)
1 | TTTCAGAGTCAATAGCTGCTAA | -0.257
2 | TTTCTTTTCTTCAAACTTGGAG | -0.131
3 | TTCTTCAATGCTTAGATCCCTT | -0.412
4 | TTCTTTTCTTCAAACTTGGAGA | -0.783
5 | TTAGTTACATTCTAGATCCCAA | 0.187
6 | TTCACTGTGGTAACCTTGCGGG | -0.0581
7 | TTATACATTTGCTTGACGCCTA | 0.54

These sequences were tested against RAD18 in the same assay as above. Details: shRNA.

Row | Sequence | sensor-assay potency score (higher = more potent)
8 | TTTTCTAGCCTGATCCACCAGA | -0.673
9 | TACTTTGACAGCAAGATTCTTT | 0.474
10 | TTTTCTTTTATCAACAACTCTG | 0.0462
11 | TTTATCAACAACTCTGATGTAG | 1.04
12 | TATAAATAGAAAATCTATCTGT | 0.122
13 | TTTCCTTCTTCTCTTCGCGTGA | -0.0825
14 | TTTTGTGAACAGAACTTCTGAG | 0.451
15 | TAGAATTTAGCATCTTTCCTTG | -0.0135
16 | TTTGTGAACAGAACTTCTGAGG | -0.395
17 | TTCTGTGTCTTGAAGATCGTTT | 0.506
18 | TTTCATTGAGTTTACTAGCTTC | 0.211

The sequences below were run against RAD54L in the same assay as above. Details: shRNA.

Row | Sequence | sensor-assay potency score (higher = more potent)
19 | TTAACAAAATGTACCAAGCTGA | -0.415
20 | TTGTCTCAGAAACCTCTTGTAT | -1.26
21 | TAGATATAGCAAGTCTTCTTTT | -1.02
22 | TTCTTTTGACCATCTCGCCAGA | -0.96
23 | TCTTGTATAACTCAGTCTGAAG | -1.48
24 | TTCTTGATGATTTTCTCCCAGA | -0.985
25 | TTCATGCTGACTGCTGTCCAGA | -1.19
26 | TTGACCATCTCGCCAGACCCGG | -1.03
27 | TTACAAAGCTTCTTTAGCGAGG | -0.517
28 | TTGCACTCTGGACTCTGGCGTA | -0.761
29 | TTCTTAATGGACATCGTGCCAT | -0.43
30 | TTGATTGGTTAGCTGACTCAAA | -0.506

The sequences below were run against RAD9A in the same assay as above. Details: shRNA.

Row | Sequence | sensor-assay potency score (higher = more potent)
31 | TACAGTGACAGCCAGCTGGGGC | -0.774
32 | TGTGCTGTGAGCCTGGAGCTGA | -0.559
33 | TCACATCTAAGACACTGCCTGG | -0.534
34 | TCAAGTTTGCTGACTCTGCAAA | -0.678
35 | TCATTGGCAAAGTCGTCCGGGT | -0.913
36 | TTCATCAGGATCTTACAGCGCA | 0.0418
37 | TTCCTTAGGAAGGTGAGCCTGA | 0.111
38 | TGAATCAATAGCAGCGTCCAGT | -0.732
39 | TTTACAGTGACAGCCAGCTGGG | -1.03
40 | TTAATGAATCAATAGCAGCGTC | -0.585
